{"source": "a collection of fitness landscapes (doi:10.1016/j.celrep.2020.107928)", "parents": {"B1": {"name": "Caulobacter ParB omega fusion; a variant is named by its letters at X, in order, B8GW30 (parent)", "chain": "MESVVVGEPGMSEGRRGLGRGLSALLGEVDAAPAQAPGEQLGGSREAPIEILQRNPDQPRRTFREEDLEDLSNSIREKGVLQPILVRPSPDTAGEYQIVAGERAWRAAQRAGLKTVPIMVRELDDLAVLEIGIIENVQRADLNVLEEALSYKVLMEKFERTQENIAQTIGKSXSHVANXMRLLXLPDEVQSYLVSGELTAXHARAIAAAADPVALAKQIIEGGLSVRETEALARKAPNLSAGKSKGGRPPRVKDTDTQALESDLSSVLGLDVSIDHRGSTGTLTITYATLEQLDDLCNRLTRGI"}}, "note": "In all, about 81,000 sequences were measured (“one-hybrid fitness for binding NBS DNA”: median about -0.1, highest 2% from about 0.36 on). This is one part of a sample in which the highest values are shown more often than they occur.", "data": [{"variants_of": "B1", "test": "one-hybrid fitness for binding NBS DNA (the Noc-binding site; scaled: cognate 1, non-cognate 0); higher = stronger binding", "details": "with NBS DNA site", "outline": "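Selection: bacterial one-hybrid in E. coli USO, HIS3 reporter with the site 19 bp from the promoter, 48 hours at 37°C on M9-minus-histidine plus 0.1 mM IPTG and 5 mM 3-AT. Libraries were Caulobacter ParB with four randomised specificity codons, sequenced on Illumina before and after selection. Fitness is the rescaled log change in variant-to-wild-type read ratio, anchored to the cognate and non-cognate sites.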", "values": [{"variant": "DHKR", "one-hybrid fitness for binding NBS DNA": "≤ 0.2"}, {"variant": "QHVS", "one-hybrid fitness for binding NBS DNA": 0.221}, {"variant": "LTLF", "one-hybrid fitness for binding NBS DNA": "≤ 0.2"}, {"variant": "YIRF", "one-hybrid fitness for binding NBS DNA": "≤ 0.2"}, {"variant": "KAST", "one-hybrid fitness for binding NBS DNA": "≤ 0.2"}, {"variant": "GTAV", "one-hybrid fitness for binding NBS DNA": "≤ 0.2"}, {"variant": "DPRR", "one-hybrid fitness for binding NBS DNA": "≤ 0.2"}, {"variant": "KKRR", "one-hybrid fitness for binding NBS DNA": 0.47}, {"variant": "KMRR", "one-hybrid fitness for binding NBS DNA": 0.398}, {"variant": "KKDR", "one-hybrid fitness for binding NBS DNA": "≤ 0.2"}, {"variant": "KTDR", "one-hybrid fitness for binding NBS DNA": "≤ 0.2"}, {"variant": "DCRR", "one-hybrid fitness for binding NBS DNA": 0.416}, {"variant": "DSRR", "one-hybrid fitness for binding NBS DNA": "≤ 0.2"}, {"variant": "KTRR", "one-hybrid fitness for binding NBS DNA": 0.541}, {"variant": "KTYR", "one-hybrid fitness for binding NBS DNA": "≤ 0.2"}, {"variant": "KMDR", "one-hybrid fitness for binding NBS DNA": "≤ 0.2"}, {"variant": "KMYR", "one-hybrid fitness for binding NBS DNA": "≤ 0.2"}, {"variant": "KKYR", "one-hybrid fitness for binding NBS DNA": "≤ 0.2"}, {"variant": "QEHI", "one-hybrid fitness for binding NBS DNA": "≤ 0.2"}, {"variant": "GLEC", "one-hybrid fitness for binding NBS DNA": "≤ 0.2"}, {"variant": "KISR", "one-hybrid fitness for binding NBS DNA": "≤ 0.2"}, {"variant": "NLTF", "one-hybrid fitness for binding NBS DNA": "≤ 0.2"}, {"variant": "IPIE", "one-hybrid fitness for binding NBS DNA": "≤ 0.2"}, {"variant": "AYRA", "one-hybrid fitness for binding NBS DNA": "≤ 0.2"}, {"variant": "LADD", "one-hybrid fitness for binding NBS DNA": "≤ 0.2"}, {"variant": "DHMR", "one-hybrid fitness for binding NBS DNA": "≤ 0.2"}, {"variant": "RSEM", "one-hybrid fitness for binding NBS DNA": "≤ 0.2"}, {"variant": "KIPV", "one-hybrid fitness for binding NBS DNA": "≤ 0.2"}, {"variant": "AVRD", "one-hybrid fitness for binding NBS DNA": "≤ 0.2"}, {"variant": "ISPK", "one-hybrid fitness for binding NBS DNA": "≤ 0.2"}, {"variant": "CECG", "one-hybrid fitness for binding NBS DNA": "≤ 0.2"}, {"variant": "HLGA", "one-hybrid fitness for binding NBS DNA": "≤ 0.2"}, {"variant": "KHQR", "one-hybrid fitness for binding NBS DNA": "≤ 0.2"}, {"variant": "KHRR", "one-hybrid fitness for binding NBS DNA": 0.367}, {"variant": "KHYR", "one-hybrid fitness for binding NBS DNA": "≤ 0.2"}, {"variant": "KCRR", "one-hybrid fitness for binding NBS DNA": 0.46}, {"variant": "NQRR", "one-hybrid fitness for binding NBS DNA": "≤ 0.2"}, {"variant": "KQYR", "one-hybrid fitness for binding NBS DNA": "≤ 0.2"}, {"variant": "KPRR", "one-hybrid fitness for binding NBS DNA": "≤ 0.2"}, {"variant": "KQRR", "one-hybrid fitness for binding NBS DNA": 0.416}, {"variant": "KSRR", "one-hybrid fitness for binding NBS DNA": 0.343}, {"variant": "PLRA", "one-hybrid fitness for binding NBS DNA": "≤ 0.2"}, {"variant": "YGEG", "one-hybrid fitness for binding NBS DNA": "≤ 0.2"}, {"variant": "NPWT", "one-hybrid fitness for binding NBS DNA": "≤ 0.2"}, {"variant": "YGMG", "one-hybrid fitness for binding NBS DNA": "≤ 0.2"}, {"variant": "ETAK", "one-hybrid fitness for binding NBS DNA": "≤ 0.2"}, {"variant": "RFQF", "one-hybrid fitness for binding NBS DNA": "≤ 0.2"}, {"variant": "NMWY", "one-hybrid fitness for binding NBS DNA": "≤ 0.2"}, {"variant": "NYHG", "one-hybrid fitness for binding NBS DNA": "≤ 0.2"}, {"variant": "ANWC", "one-hybrid fitness for binding NBS DNA": "≤ 0.2"}, {"variant": "AQQE", "one-hybrid fitness for binding NBS DNA": "≤ 0.2"}, {"variant": "RPKH", "one-hybrid fitness for binding NBS DNA": "≤ 0.2"}, {"variant": "RMKH", "one-hybrid fitness for binding NBS DNA": 0.402}, {"variant": "RMKN", "one-hybrid fitness for binding NBS DNA": "≤ 0.2"}, {"variant": "RCKH", "one-hybrid fitness for binding NBS DNA": 0.403}, {"variant": "RSKH", "one-hybrid fitness for binding NBS DNA": 0.357}, {"variant": "RMKP", "one-hybrid fitness for binding NBS DNA": "≤ 0.2"}, {"variant": "RMVS", "one-hybrid fitness for binding NBS DNA": 0.29}, {"variant": "RMKS", "one-hybrid fitness for binding NBS DNA": 0.598}, {"variant": "RMKD", "one-hybrid fitness for binding NBS DNA": "≤ 0.2"}, {"variant": "CHSP", "one-hybrid fitness for binding NBS DNA": "≤ 0.2"}, {"variant": "DPDC", "one-hybrid fitness for binding NBS DNA": "≤ 0.2"}, {"variant": "RVHS", "one-hybrid fitness for binding NBS DNA": 0.461}, {"variant": "RVHH", "one-hybrid fitness for binding NBS DNA": "≤ 0.2"}, {"variant": "RVHR", "one-hybrid fitness for binding NBS DNA": 0.484}, {"variant": "RVHY", "one-hybrid fitness for binding NBS DNA": "≤ 0.2"}, {"variant": "RVAS", "one-hybrid fitness for binding NBS DNA": 0.358}, {"variant": "RVHD", "one-hybrid fitness for binding NBS DNA": "≤ 0.2"}, {"variant": "RVFT", "one-hybrid fitness for binding NBS DNA": 0.271}, {"variant": "RVHM", "one-hybrid fitness for binding NBS DNA": "≤ 0.2"}, {"variant": "RVHP", "one-hybrid fitness for binding NBS DNA": "≤ 0.2"}, {"variant": "RVHT", "one-hybrid fitness for binding NBS DNA": 0.487}, {"variant": "RVAT", "one-hybrid fitness for binding NBS DNA": 0.383}, {"variant": "RVHN", "one-hybrid fitness for binding NBS DNA": "≤ 0.2"}, {"variant": "GNNW", "one-hybrid fitness for binding NBS DNA": "≤ 0.2"}, {"variant": "HSLW", "one-hybrid fitness for binding NBS DNA": "≤ 0.2"}, {"variant": "SLMG", "one-hybrid fitness for binding NBS DNA": "≤ 0.2"}, {"variant": "ACAR", "one-hybrid fitness for binding NBS DNA": "≤ 0.2"}, {"variant": "KRNK", "one-hybrid fitness for binding NBS DNA": "≤ 0.2"}, {"variant": "SCKG", "one-hybrid fitness for binding NBS DNA": "≤ 0.2"}, {"variant": "SRHE", "one-hybrid fitness for binding NBS DNA": "≤ 0.2"}, {"variant": "IGMS", "one-hybrid fitness for binding NBS DNA": "≤ 0.2"}, {"variant": "LVKR", "one-hybrid fitness for binding NBS DNA": "≤ 0.2"}, {"variant": "RVPT", "one-hybrid fitness for binding NBS DNA": "≤ 0.2"}, {"variant": "RVQP", "one-hybrid fitness for binding NBS DNA": "≤ 0.2"}, {"variant": "RVQD", "one-hybrid fitness for binding NBS DNA": "≤ 0.2"}, {"variant": "RVQT", "one-hybrid fitness for binding NBS DNA": 0.438}, {"variant": "RVRT", "one-hybrid fitness for binding NBS DNA": 0.631}, {"variant": "RVYT", "one-hybrid fitness for binding NBS DNA": 0.357}, {"variant": "QQQI", "one-hybrid fitness for binding NBS DNA": "≤ 0.2"}, {"variant": "DRRL", "one-hybrid fitness for binding NBS DNA": "≤ 0.2"}, {"variant": "MTMS", "one-hybrid fitness for binding NBS DNA": "≤ 0.2"}, {"variant": "RRCH", "one-hybrid fitness for binding NBS DNA": 0.382}, {"variant": "RRCN", "one-hybrid fitness for binding NBS DNA": 0.248}, {"variant": "RRCD", "one-hybrid fitness for binding NBS DNA": "≤ 0.2"}, {"variant": "RRCP", "one-hybrid fitness for binding NBS DNA": "≤ 0.2"}, {"variant": "RRCS", "one-hybrid fitness for binding NBS DNA": 0.642}, {"variant": "RRCG", "one-hybrid fitness for binding NBS DNA": 0.296}]}]}
